# Data from the supplement of paper PMC9135407.
# Where a name gives a salt, the structure may show the parent alone.
# Tested on: primary human hepatic stellate cells (donor 1)
# Experiment: PSMB2 reference mRNA level vs DMSO (fold); higher = more PSMB2 expression
# Settings: 48 h
# Experimental: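 Secondary qRT-PCR screen in primary human HSCs (donor 1), 384-well plates, with compounds dispensed in quadruplicate and incubated for 48 h. Cells-to-CT lysates were used for multiplexed TaqMan qPCR of ACTA2 or COL1A1 with PSMB2 as reference. Fold changes versus DMSO come from a linear model (Ct_gene ~ Ct_PSMB2 + plate + chemical). A hit is defined as COL1A1 and ACTA2 FC <0.5 (FDR <0.05) with PSMB2 between 0.2 and 2.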
row,SMILES,PSMB2 reference mRNA level
1,CN1CCC(NC(=O)c2cc(-c3c(O)cc(O)cc3Oc3ccc([N+](=O)[O-])cc3)on2)CC1 (33.3333 µM),0.306
2,C#CC1(O)CC[C@H]2[C@@H]3CCC4=CC(=O)CC[C@@H]4[C@H]3CC[C@@]21CC (stereo not given in full) [Norgestrel] (21.3333 µM),1.14
3,Cc1cc(C(=O)Nc2cc(Nc3ccc4c(/C=C/c5ccccn5)n[nH]c4c3)ccc2F)n(C)n1 (33.3333 µM),0.985
4,CC(/C=C/C(=O)NO)=C\[C@@H](C)C(=O)c1ccc(N(C)C)cc1 [Trichostatin A] (3.33333 µM),1.36
5,NC1(c2ccc(-c3nc4ccn5c(=O)[nH]nc5c4cc3-c3ccccc3)cc2)CCC1 (11.1 µM),3.72
6,CN(C)C/C=C(/c1ccc(Br)cc1)c1cccnc1 [Zimelidine dihydrochloride] (11.1 µM),0.28
7,CCNC(=O)c1noc(-c2cc(C(C)C)c(O)cc2O)c1-c1ccc(CN2CCOCC2)cc1 (11.1 µM),1.72
8,C[C@H]1O[C@@H](O[C@H]2[C@@H](O)C[C@H](O[C@H]3[C@@H](O)C[C@H](O[C@H]4CC[C@@]5(C)[C@H](CC[C@@H]6[C@@H]5C[C@@H](O)[C@]5(C)[C@@H](C7=CC(=O)OC7)CC[C@]65O)C4)O[C@@H]3C)O[C@@H]2C)C[C@H](O)[C@@H]1O [Digoxin] (33.3333 µM),1.06
9,CNc1nccc(-c2cccnc2Oc2cc(C(=O)Nc3cccc(C(F)(F)F)c3)ccc2C)n1 (33.3333 µM),0.887
10,CNCCCC12CCC(c3ccccc31)c1ccccc12 [Maprotiline hydrochloride] (33.3333 µM),1.89
